A short description of experiment [1]: qHTS profiling for inhibitors of Plasmodium falciparum proliferation (AID 504749). Further: potency means the concentration at half of the fitted maximal effect.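 On activity, negative = inhibition: 0% = DMSO vehicle and full inhibition = artemisinin control.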 On all read-outs here: nearly all actives have a fitted effect of over 60% in size. To be noted: P. falciparum in erythrocytes, SYBR Green DNA, 72 h; for activity, negative = inhibition: at 28.7 µM (top of the series). The procedure, abridged: (§1)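 Fluorescence of SYBR Green-bound parasite DNA, read at 485/535 nm, served as the growth measure. Infected erythrocytes were cultured with compound 72 h; artemisinin (0.29 uM) and DMSO wells defined the normalization range.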
On the technique in general: Quantitative high-throughput screening tests each substance at several concentrations.

The subject of another experiment is 3D7. The experiment is described as above. To be noted: P. falciparum in erythrocytes, SYBR Green DNA, 72 h; series mostly up to 28.7 µM. The method, boiled down: as §1
Another experiment has as its system 7G8. The experiment is described as above. Particulars: P. falciparum in erythrocytes, SYBR Green DNA, 72 h; series mostly up to 28.7 µM. The method, boiled down:
as §1

The subject of a further experiment is AA1029. The experiment is described as above. To be noted: P. falciparum in erythrocytes, SYBR Green DNA, 72 h; series mostly up to 28.7 µM. The procedure, abridged:
as §1

The test system of the next experiment is AS120. The description is as above. To be noted: P. falciparum in erythrocytes, SYBR Green DNA, 72 h; series mostly up to 28.7 µM. The method, boiled down:
as §1

A further experiment concerns ATS189. The description is as above. To be noted: P. falciparum in erythrocytes, SYBR Green DNA, 72 h; series mostly up to 28.7 µM. The method, boiled down: as §1
Another experiment deals with ATS95. Described as above. Particulars: P. falciparum in erythrocytes, SYBR Green DNA, 72 h; series mostly up to 28.7 µM. The method, boiled down: as §1
The subject of a further experiment is C2A. The description is as above. To be noted: P. falciparum in erythrocytes, SYBR Green DNA, 72 h; series mostly up to 28.7 µM. The procedure, abridged:
as §1

The test system of another experiment is CP185. The description is as above. Particulars: P. falciparum in erythrocytes, SYBR Green DNA, 72 h; series mostly up to 28.7 µM. The method, boiled down: as §1
The next experiment relates to CP191. Described as above. Particulars: P. falciparum in erythrocytes, SYBR Green DNA, 72 h; series mostly up to 28.7 µM. The procedure, abridged:
as §1

Experiment [2] can be described thus: qHTS drug screen for cell cycle checkpoint inhibitors in PARPi-resistant BRCA-mutant ovarian cancer cell lines. (AID 1963452; calls by dose curve; further: potency means the concentration at half of the fitted maximal effect). Particulars: PEO1/OlaR viability, CellTiter-Glo luminescence, 96 h; for Z-AUC: stronger effect = lower value. The method, boiled down:
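PEO1, PEO4 and PEO1/OlaR ovarian cancer cells, 600 per well, exposed 96 h at 37C to a dilution series. Viability read by CellTiter-Glo luminescence, normalized to DMSO and empty wells; activity summarized as Z-AUC.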

Experiment [3] addresses Cytochrome P450 2C19 (Homo sapiens) (UniProt P33261). Description: qHTS for inhibitors of CYP2C19 against the NCATS DSHEA and TCM libraries (AID 1919974). Further: potency means the concentration at half of the fitted maximal effect. Particulars: CYP2C19 enzyme inhibition, luminescence qHTS; series mostly up to 34.1 µM. The procedure, abridged: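 Substances were tested against enzyme with a pro-luciferin substrate; minus-enzyme wells served as background. After NADPH-initiated oxidation (30-45 min, RT), light was generated with P450-Glo reagent.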

A short description of experiment [4]: KB-3-1 P-gp reporter qHTS against the NCATS DSHEA and TCM libraries (AID 1919975). Further: 0% is about no effect. Particulars: KB-3-1 parental cells, CellTiter-Glo luminescence viability, 72 h; series mostly up to 26.1 µM. The procedure, abridged: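 Parental KB-3-1 cells, 500 cells/well, in DMEM with 10% FBS, exposed 72 h at 37 C to compounds in concentration-response. Viability read by CellTiter-Glo luminescence after 30 min at room temperature.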

Experiment [5] in a line: KB-8-5-11 P-gp reporter qHTS against the NCATS DSHEA and TCM libraries (AID 1919977). Further: 0% is about no effect. To be noted: KB-8-5-11 cells; series mostly up to 26.1 µM. The procedure, abridged:
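P-gp-overexpressing KB-8-5-11 cells were screened in colchicine-free medium at 500 cells/well, as a titration series. Cells were exposed for 72 h at 37C. Viability was read by CellTiter-Glo luminescence after 30 min at room temperature.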

The nature of experiment [6]: qHTS Counterscreen for compound interference against the NCATS DSHEA and TCM libraries (AID 1919978).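 Further: compounds preincubated with 1 µM D-luciferin or buffer before detection reagent; % of control where 0% means no effect.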 To be noted: firefly luciferase detection reagent interference, luminescence. The procedure, abridged: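 Firefly luciferase detection reagent was added after compounds (19.5 nM–39.8 uM final) had been incubated 15 min at room temperature with 1 uM D-luciferin or with 100 mM phosphate buffer alone. Luminescence was read after 30 min at room temperature.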

Experiment [7] can be described thus: Dual reporter qHTS for agonist of Pregnane X Receptor (hPXR) against the NCATS DSHEA and TCM libraries: Fluorescence readout (AID 1920058). Further: 0% is about no effect. Particulars: PXR dual reporter cells; series mostly up to 40 µM. The procedure, abridged: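 Fluorescence read-out for cell viability: CellTiter-Fluor, 1 h at 37 °C, Ex/Em 405/540 nm. This followed ~24 h treatment of hPXR-Luc HepG2 cells with substances in agonist mode.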

In experiment [8] the target is Nuclear receptor subfamily 1 group I member 2 (Homo sapiens) (UniProt O75469). Put plainly: Dual reporter qHTS for antagonist of Pregnane X Receptor (hPXR) against the NCATS DSHEA and TCM libraries: Luminescence Readout (AID 1920060).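 Further: HepG2 cells carrying hPXR luciferase reporter stimulated with rifampicin at 2 µM; 0% is about no effect.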 To be noted: hPXR dual reporter cells, luciferase luminescence, antagonist mode; series mostly up to 40 µM. The procedure, abridged:
(§2)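 In antagonist mode, 2 uM rifampicin was added to hPXR-Luc HepG2 cells alongside test substances, incubated 24 h at 37 C; luminescence gave reporter activity, and CellTiter-Fluor fluorescence (405/540 nm) gave viability.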

Experiment [9] can be described thus: Dual reporter qHTS for antagonist of Pregnane X Receptor (hPXR) against the NCATS DSHEA and TCM libraries: Fluorescence Readout (AID 1920061). Further: 0% is about no effect. Particulars: PXR dual reporter cells, antagonist mode; series mostly up to 40 µM. The procedure, abridged:
as §2

The mark [10] stands for this setting: measured here: PEO1 parental Z-AUC.

Molecules are shown by their SMILES. Several values for one entry are separate records, joined by “and”; a condition that tells them apart may be missing. Equal values may be shown once. Results filed as inconclusive are left out. More than one record can exist for a structure, and the calls need not agree. Activity calls are given as the source filed them. Unless noted, the call rests on the fitted dose curve; in most records, active means well fitted curve in the direction sought with a large enough effect; inconclusive means small, poorly fitted or top-dose-only effect, or another doubt; inactive means no such curve, though single readings can be large; an effect the other way counts as inactive or inconclusive.

Cytochrome P450 2C19 (Homo sapiens), sequence (P33261 whole entry, looked up): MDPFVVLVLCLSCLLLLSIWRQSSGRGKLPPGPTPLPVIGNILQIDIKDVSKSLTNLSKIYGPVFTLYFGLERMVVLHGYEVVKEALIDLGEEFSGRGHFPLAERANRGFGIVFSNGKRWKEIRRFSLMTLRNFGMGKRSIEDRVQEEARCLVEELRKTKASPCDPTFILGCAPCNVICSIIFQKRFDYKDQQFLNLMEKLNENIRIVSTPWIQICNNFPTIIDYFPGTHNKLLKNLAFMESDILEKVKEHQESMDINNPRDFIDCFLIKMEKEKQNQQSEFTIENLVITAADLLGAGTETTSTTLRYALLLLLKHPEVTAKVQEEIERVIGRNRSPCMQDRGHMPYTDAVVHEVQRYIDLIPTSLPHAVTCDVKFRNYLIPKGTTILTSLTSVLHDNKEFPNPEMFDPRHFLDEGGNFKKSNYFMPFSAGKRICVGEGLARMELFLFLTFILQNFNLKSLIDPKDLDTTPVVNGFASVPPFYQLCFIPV
Nuclear receptor subfamily 1 group I member 2 (Homo sapiens), sequence (O75469 whole entry, looked up): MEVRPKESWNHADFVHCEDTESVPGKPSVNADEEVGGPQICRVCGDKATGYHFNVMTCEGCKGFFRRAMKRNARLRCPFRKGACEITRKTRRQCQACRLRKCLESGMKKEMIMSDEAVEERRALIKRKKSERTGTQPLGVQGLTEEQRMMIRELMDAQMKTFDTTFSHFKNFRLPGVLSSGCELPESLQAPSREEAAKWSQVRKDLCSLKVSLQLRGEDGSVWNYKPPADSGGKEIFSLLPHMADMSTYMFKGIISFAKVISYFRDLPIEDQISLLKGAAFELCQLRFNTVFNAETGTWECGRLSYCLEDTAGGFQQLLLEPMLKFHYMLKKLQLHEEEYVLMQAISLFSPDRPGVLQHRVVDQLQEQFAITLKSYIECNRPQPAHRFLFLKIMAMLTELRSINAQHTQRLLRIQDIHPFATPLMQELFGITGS

Turning to `C=CCC1(C(C)CCC)C(=O)N=C(S)NC1=O` (stereo not given), the figures for the activity, negative = inhibition in experiment [1] (parasite line A) and in [1] (parasite line B) were -5.63% (inactive) and -5% (inactive), respectively. For the same molecule, the Potency entry in the experiment with 3D7, in the experiment on 7G8, in the experiment on AA1029, in the experiment with AS120, with ATS189 and in the experiment on ATS95 was “inactive” each time. Also, the Potency result in the experiment on C2A, in the experiment on CP185 and with CP191 was “inactive” throughout.
Take `O=c1[nH]c(=O)n(Cl)c(=O)n1Cl`: the results for the activity, negative = inhibition in experiment [1] (parasite line A) and in [1] (parasite line B) were -5.08% (inactive) and 11.2% (inactive), respectively. Besides, the Potency result in the experiment on 3D7, in the experiment on 7G8, in the experiment on AA1029, in the experiment on AS120, in the experiment with ATS189 and in the experiment on ATS95 was “inactive” in each case. The Potency result in the experiment on C2A, in the experiment on CP185 and in the experiment with CP191 was “inactive” each time.
Turning to `COc1ccc2c3c1O[C@H]1C(=O)CC[C@H]4[C@@H](C2)N(C)CC[C@]314`, the activity, negative = inhibition was 0.497% (inactive) in experiment [1] (parasite line A) and -7.39% (inactive) in experiment [1] (parasite line B). Besides, the Potency result in the experiment with 3D7, in the experiment on 7G8, in the experiment on AA1029, in the experiment on AS120, in the experiment with ATS189 and in the experiment on ATS95 was “inactive” throughout. Besides, the Potency entry with C2A, with CP185 and in the experiment on CP191 was “inactive” throughout.
Regarding `CCC1(c2ccccc2)C(=O)NC(=O)N(C(=O)c2ccccc2)C1=O` (stereo not given), the activity, negative = inhibition was -16% (inactive) in [1] (parasite line A) and 9.27% (inactive) in experiment [1] (parasite line B). For the same molecule, the Potency entry in the experiment with 3D7, with AA1029, in the experiment with AS120, in the experiment with ATS189, in the experiment on ATS95 and in the experiment with C2A was “inactive” each time. In addition, the Potency entry in the experiment with CP185 is “inactive”. Moreover, the Potency in the experiment on 7G8 was 10 µM (active).
On to `C[C@]12CC[C@H]3[C@@H](CC[C@@]45O[C@@H]4C(O)=C(C#N)C[C@]35C)[C@@H]1CC[C@@H]2O`, for which the Z-AUC in experiment [2] was 0.0842 (inactive); in [2] (setting [10]), 0.943; in [2] (measured here: PEO4 Z-AUC) it was 0.794.
For the molecule `CCOc1ccccc1-n1c(C(C)N2CCN(C(=O)COc3ccc(Cl)cc3)CC2)nc2ccccc2c1=O` (stereo not given), the Z-AUC was 0.23 (inactive) in [2], 0.347 in experiment [2] (setting [10]) and -0.0275 in [2] (measured here: PEO4 Z-AUC).
For the molecule `O=Cc1ccco1`, the Potency in [3] was 6310 nM (active). Moreover, the result in [4], in [5], in experiment [7], in experiment [8] and in [9] was inactive. For the same molecule, the max response in experiment [6] was -3.87% (inactive). Moreover, the activity, negative = inhibition in experiment [1] (parasite line A) was -15.5% (inactive); in experiment [1] (parasite line B), 9.74% (inactive). In addition, the Potency entry with 3D7, in the experiment with 7G8, with AA1029, in the experiment on ATS189, in the experiment on ATS95 and with C2A was “inactive” throughout. Further, the Potency entry in the experiment with CP185 and in the experiment with CP191 was “inactive” in each case.
For the molecule `C/C(=C\c1csc(C)n1)[C@@H]1C[C@@H]2O[C@]2(C)CCC[C@H](C)[C@H](O)[C@@H](C)C(=O)C(C)(C)[C@@H](O)CC(=O)O1`, the Potency in experiment [2] is 7.8 nM (active); in [1] (parasite line A), 2 nM (active); in [1] (parasite line B), 3.5 nM (active); in the experiment with 3D7, 3.2 nM (active); with AA1029, 4.5 nM (active); in the experiment with AS120 it was 2.5 nM (active). Further, the Potency in the experiment with ATS189 is 7.1 nM (active); with ATS95 it was 3.5 nM (active); in the experiment with C2A, 4.5 nM (active); in the experiment with CP185 it was 2 nM (active); in the experiment with CP191 it was 2.8 nM (active). Moreover, the Z-AUC was -2.7 in experiment [2] (setting [10]) and -2.48 in experiment [2] (measured here: PEO4 Z-AUC).
As to `CC(C)(C)c1cc(O)ccc1O`, the activity, negative = inhibition in [1] (parasite line A) was -22.4% (inactive). Moreover, the Potency was 7940 nM (active) in [1] (parasite line A); 8910 nM (active) in experiment [1] (parasite line B); 2240 nM (active) in the experiment with 3D7; 3.16 µM (active) and 2.82 µM (active) in the experiment with 7G8; 8.91 µM (active) and inactive with AA1029; 8910 nM (active) with AS120. For the same molecule, the Potency in the experiment on ATS189 was 10000 nM (active); in the experiment on ATS95 it was 7940 nM (active); in the experiment with C2A it was 4470 nM (active); in the experiment on CP185, 11.2 µM (active) and inactive; with CP191, 11200 nM (active).
Regarding `CC1=C2C[C@H]3[C@@H](CC=C4C[C@@H](O)CC[C@@]43C)[C@@H]2CC[C@]12O[C@@H]1C[C@H](C)CN[C@H]1[C@H]2C`, the Z-AUC in experiment [2] is -0.41 (inactive); in experiment [2] (setting [10]), -0.348; in experiment [2] (measured here: PEO4 Z-AUC), -0.0838.
As for `O=[N+]([O-])c1cc(I)c(O)c(I)c1`, the activity, negative = inhibition in experiment [1] (parasite line A) is -8.29% (inactive); in experiment [1] (parasite line B) it was -20.5% (inactive). Further, the Potency result in the experiment on 3D7, in the experiment on 7G8, in the experiment on AA1029, in the experiment with AS120, in the experiment on ATS189 and with ATS95 was “inactive” in each case. In addition, the Potency result in the experiment on C2A, with CP185 and with CP191 was “inactive” throughout.

The values are drawn from PubChem BioAssay (NCATS).
